Assay results taken from PubChem BioAssay (EPA / NIEHS).
The source made the active and inactive calls. How the source made its calls: active means hit-call score of the fitted dose curve at least 0.9, where 1 is the maximum; inactive means score below 0.9.

Target: Transcription factor Sp1 (Homo sapiens) (UniProt P08047)
Assay: ATG_Sp1_CIS: Attagene CIS-FACTORIAL HepG2 Assay for human Specificity Protein 1 (Sp1) (AID 2282961)
Conditions: HepG2 Sp1 cis-reporter transcription, actives raise or lower the signal
Method: ATG_CIS is a cell-based, multiplexed-readout assay that uses HepG2, a human liver cell line, with measurements taken at 24 hours after chemical dosing in a 24-well plate.ATG_Sp1_CIS is one of 52 assay component(s) measured or calculated from the ATG_CIS assay. It is designed to make measurements of mRNA induction, a form of inducible reporter, as detected with fluorescence intensity signals by Reverse transcription polymerase chain reaction (RT-PCR) and Capillary electrophoresis technology.Data from the assay component ATG_Sp1_CIS was analyzed into 1 assay endpoint. This assay endpoint, ATG_Sp1_CIS, was analyzed with bidirectional fitting relative to DMSO as the negative control and baseline of activity. Using a type of inducible reporter, measures of mRNA for gain or loss-of-signal activity can be used to understand the reporter gene at the transcription factor-level as they relate to the gene SP1. Furthermore, this assay endpoint can be referred to as a primary readout, because this assay has produced multiple assay endpoints where this one serves a reporter gene function. To generalize the intended target to other relatable targets, this assay endpoint is annotated to the dna binding intended target family, where the subfamily is zinc finger.
Human liver HepG2 cells are transiently transfected with multiple reporter transcription units (MRTUs) in 6-well plates using FuGene 6 reagent (Roche; 3 ml FuGene/1 mg DNA). The MRTU constructs are regulated by a cis-regulating element (promoter). […] A major difference between the CIS and TRANS system is that in CIS activities of endogenous TFs are measured, whereas the TRANS assay evaluates changes in activities of exogenous, chimeric NR-Gal4 proteins. […] At the end of 24 hour incubation, total RNA was isolated using TriZol reagent (Invitrogen). The isolated RNA is then reverse-transcribed using oligo(dT) primer and Mo-MLV reverse transcriptase (Invitrogen) with DNAse I (Ambion) treatment for 30 min. The one-tenth of the produced cDNA was amplified by PCR using Taq DNA polymerase (Invitrogen) and two reporter sequence-specific primers. The PCR products were fluorescently labeled by primer extension with 6-arboxyfluorescein (6-FAM) 5'-labeled reporter sequence-specific primer (2 min at 95 C, 20 s at 68 C and 10 min at 72 C) and these products were digested with 5U of HpaI (New England Biolabs) for 2h at 37 C. The fragments were purified using Qiaquick PCR columns (Qiagen), analyzed on an ABI 3130xL genetic analyzer (Applied Biosystems) with peak positions identified by using a set of X-rhodamine (ROX)-labeled MapMarker1000 molecular weight standards (BioVentures). The raw capillary electrophoresis data was processed using Attagraph software (Attagene).

Chain of Transcription factor Sp1 (Homo sapiens) (P08047 whole entry, looked up): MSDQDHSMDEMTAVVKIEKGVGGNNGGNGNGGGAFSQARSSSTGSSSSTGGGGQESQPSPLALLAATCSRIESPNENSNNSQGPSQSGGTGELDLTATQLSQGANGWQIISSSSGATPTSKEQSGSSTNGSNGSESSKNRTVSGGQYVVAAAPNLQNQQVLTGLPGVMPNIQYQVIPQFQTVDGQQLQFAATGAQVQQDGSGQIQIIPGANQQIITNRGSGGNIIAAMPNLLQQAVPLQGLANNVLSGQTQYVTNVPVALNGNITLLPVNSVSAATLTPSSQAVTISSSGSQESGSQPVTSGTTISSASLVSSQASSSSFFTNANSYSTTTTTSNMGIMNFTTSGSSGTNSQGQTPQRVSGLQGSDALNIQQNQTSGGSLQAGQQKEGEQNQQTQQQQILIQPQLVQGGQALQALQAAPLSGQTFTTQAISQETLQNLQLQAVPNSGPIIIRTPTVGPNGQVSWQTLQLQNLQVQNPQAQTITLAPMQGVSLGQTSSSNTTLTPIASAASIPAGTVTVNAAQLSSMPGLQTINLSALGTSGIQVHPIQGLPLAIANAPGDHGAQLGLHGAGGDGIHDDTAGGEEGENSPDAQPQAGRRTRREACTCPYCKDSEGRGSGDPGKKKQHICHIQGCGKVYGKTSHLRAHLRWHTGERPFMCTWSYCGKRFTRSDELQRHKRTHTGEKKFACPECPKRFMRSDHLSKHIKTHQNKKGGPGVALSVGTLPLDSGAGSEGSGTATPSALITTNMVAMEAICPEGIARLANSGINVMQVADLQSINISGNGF

outcome, inactive:
Fc1c(F)c(F)c(Br)c(F)c1F
C=C(C)C(=O)O[C@H]1C[C@@H]2CC[C@@]1(C)C2(C)C
O=C(O)c1cccc(C(F)(F)F)c1
Nc1cc([N+](=O)[O-])ccc1Cl
C=C(C)C(=O)Nc1ccc(Cl)c(Cl)c1
CCCCCOC(=O)CCC
C[C@H]1C[C@H]2[C@@H]3CCC4=CC(=O)C=C[C@]4(C)[C@@]3(F)[C@@H](O)C[C@]2(C)[C@@]1(O)C(=O)COP(=O)(O)O
CC(C#N)(CCC(=O)O)N=NC(C)(C#N)CCC(=O)O (stereo not given)
O=C(OCc1ccccc1)C(=O)OCc1ccccc1
CN(CCOc1ccc(CC2SC(=O)NC2=O)cc1)c1ccccn1 (stereo not given)
CC1CC(OC(=O)c2ccccc2O)CC(C)(C)C1 (stereo not given)
CC(C)(CO)[N+](=O)[O-]
CC(C)=CCO
COc1cc(C(C)(C)C)c(O)c(C(C)(C)C)c1
CC(C)(C)C(=O)c1ccccc1
c1ccc2c(c1)c1cccc3ccc4cccc2c4c31
CC(C)(N)CO
FC1(F)C(F)(F)C(F)(F)C2(F)C(F)(C1(F)F)C(F)(F)C(F)(F)C1(F)C(F)(F)C(F)(F)C(F)(F)C(F)(F)C12F (stereo not given)
COc1ccc(Nc2ccccc2)c(C)c1
CCOC(=S)SSC(=S)OCC
CC(C)(C#N)c1cc(Cn2cncn2)cc(C(C)(C)C#N)c1
CSc1nc(NC2CC2)nc(NC(C)(C)C)n1
O=c1cc(-c2ccccc2)oc2cc(O)cc(O)c12
C[C@H]1C[C@@H]2[C@H]([C@@H](O)C[C@@]3(C)[C@H]2CC[C@]3(O)C(=O)CO)[C@@]2(C)C=CC(=O)C=C12
C=C(C)C(=O)O
Clc1cccc(Cl)n1
CC(=O)C(=O)O
O=C(O)CCSCCC(=O)O
CC(=O)OCCOC(C)=O
O=C(O)CN(CCN(CC(=O)O)CC(=O)O)CCN(CC(=O)O)CC(=O)O
CCCCCCCCCCCCCOS(=O)(=O)O
CCCCOCCOCCOCCOCCO
COC(=O)OC
Cc1ccc(C=O)cc1
CNCCO
COC(=O)C1=C(C)NC(C)=C(C(=O)OCCN(C)Cc2ccccc2)C1c1cccc([N+](=O)[O-])c1 (stereo not given)
CC1=CC(=O)NS(=O)(=O)O1
Cc1cccc(Nc2ccccc2C(=O)O)c1C
OC1C(O)C(O)C(O)C(O)C1O (stereo not given)

AC50, active:
Cc1ccc(O)c(C(C)(C)C)c1 80.7 µM
